Inconclusive results are not listed. Active and inactive are the calls of the source. Calls follow the shape of the full dose curve.
Molecular target: Vitamin D3 receptor (Homo sapiens) (UniProt P11473)
Assay: qHTS assay to identify small molecule agonists of the vitamin D receptor (VDR) signaling pathway (AID 743222)
Details: HEK293T VDR-UAS-bla, beta-lactamase FRET ratio, 16 h; series mostly up to 63.5 µM; activation: at the top concentration
Text: National Center for Advancing Translational Sciences [NCATS]
NIH Chemical Genomics Center [NCGC]
U.S. Environmental Protection Agency [EPA]
National Institutes of Environmental Health Sciences [NIEHS]
National Toxicology Program [NTP]
U.S. Food and Drug Administration [FDA]
The vitamin D receptor (VDR), a member of nuclear hormone receptor superfamily, plays a critical role in calcium homeostasis and bone metabolism. It is also involved in cell differentiation and growth, and thrombogenicity.
Tox21 Assay Protocol Summary:
VDR-bla cells were dispensed at 2,000 cells/6 uL/well into black wall/clear-bottom 1536-well plates using a Multidrop Combi (Thermo Fisher Scientific, Waltham, MA) dispenser. After the assay plates were incubated at a 37C and 5% CO2 for 4 h, 23 nL of compounds dissolved in DMSO, positive controls or DMSO only was transferred to the assay plate by a Pintool station (Kalypsys, San Diego, CA). The plates were incubated at 37C and 5% CO2 for 16 h. After 1 uL of LiveBLAzerTM B/G FRET substrate was added using a Bioraptr Flying Reagent Dispenser (FRD) workstation (Beckman Coulter, Indianapolis, IN, USA), the plates were incubated at room temperature for 2 h, and fluorescence intensity was measured by an Envision plate reader (PerkinElmer, Shelton, CT).
% is scaled to controls: 0 for no effect and ±100 for the full control effect; potency is read from the fitted curve at half-maximal effect.

Chain of Vitamin D3 receptor (Homo sapiens) (P11473 whole entry, looked up): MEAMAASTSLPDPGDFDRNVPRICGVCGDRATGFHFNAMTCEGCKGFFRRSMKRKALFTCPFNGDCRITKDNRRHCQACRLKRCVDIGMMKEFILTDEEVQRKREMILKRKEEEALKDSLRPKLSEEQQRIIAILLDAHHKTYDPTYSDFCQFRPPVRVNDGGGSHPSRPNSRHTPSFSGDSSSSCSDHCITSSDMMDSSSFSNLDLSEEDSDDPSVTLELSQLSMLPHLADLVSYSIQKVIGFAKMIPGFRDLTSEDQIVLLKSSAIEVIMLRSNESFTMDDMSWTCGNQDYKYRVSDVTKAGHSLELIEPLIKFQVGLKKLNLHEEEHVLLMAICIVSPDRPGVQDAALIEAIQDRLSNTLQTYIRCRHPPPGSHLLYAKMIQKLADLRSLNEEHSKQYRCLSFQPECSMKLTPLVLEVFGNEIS

SMILES | activation | Potency
c1ccc2c(c1)OCC(C1=NCCN1)O2 (stereo not given) | -19.4% (inactive) | 
CCCN(CCC)CCc1c[nH]c2ccccc12 | -7.16% [at 81.1 µM] (inactive) | 
CCCOCC(=Nc1ccc(Cl)cc1C(F)(F)F)n1ccnc1 |  | 34.6 µM (active)
CC(=O)c1cc(C(C)(C)C)cc2c1CCC2(C)C | 6.25% (inactive) | 
O=C(O)c1cc[c]([Hg][Cl])cc1 | -11% (inactive) | 
Cc1cc(C)cc(OP(=O)(Oc2cc(C)cc(C)c2)Oc2cc(C)cc(C)c2)c1 | 4.06% [at 81.1 µM] (inactive) | 
ClC1=C(Cl)C2(Cl)C3C(Cl)C(Cl)CC3C1(Cl)C2(Cl)Cl (stereo not given) | 20.5% (inactive) | 
COc1ccc(OC)c(CC(C)N)c1 (stereo not given) | 8.39% [at 81.1 µM] (inactive) | 
CCOP(=O)(NC(C)C)Oc1ccc(SC)c(C)c1 (stereo not given) | 4.71% [at 81.1 µM] (inactive) | 
Clc1ccc(C(c2ccc(Cl)cc2)C(Cl)(Cl)Cl)cc1 |  | inactive
CCC(C)(C)C(=O)OC1=C(c2ccc(Cl)cc2Cl)C(=O)OC12CCCCC2 | -6.95% (inactive) | 
CC(C)OS(C)(=O)=O | 3.52% [at 81.1 µM] (inactive) | 
CCOCCOC(C)=O | -2.15% (inactive) | 
N#CNC#N | 6.42% [at 81.1 µM] (inactive) | 
CC(C)OC(=O)C(O)(c1ccc(Cl)cc1)c1ccc(Cl)cc1 | -6.58% (inactive) | 
CC1(C)C(/C=C(\Cl)C(F)(F)F)C1C(=O)OC(C#N)c1cccc(Oc2ccccc2)c1 (stereo not given) | -8.77% [at 81.1 µM] (inactive) | 
CCCSP(=O)(OCC)SCCC | 1.36% [at 81.1 µM] (inactive) | 
CC(C)(C)c1ccc(CSc2cnn(C(C)(C)C)c(=O)c2Cl)cc1 | -8.63% (inactive) | 
CCOC(=O)CC(=O)CCl | 13.6% (inactive) | 
Oc1ccc(C2(c3ccc(O)cc3)c3ccccc3-c3ccccc32)cc1 | 22.2% (inactive) | 

SMILES | activation | Potency
N#CSCSC#N | 3.73% (inactive) | 
O=C(O)COc1nc(Cl)c(Cl)cc1Cl | -9.47% [at 81.1 µM] (inactive) | 
BrC(Br)Br | 3.85% (inactive) | 
CCOC(=O)OC1=C(c2cc(C)ccc2C)C(=O)NC12CCC(OC)CC2 (stereo not given) | -0.676% (inactive) | 
Clc1ccc(CCC(Cn2ccnc2)Sc2c(Cl)cccc2Cl)cc1 (stereo not given) | -1.84% (inactive) | 
CCN(CC)c1c([N+](=O)[O-])cc(C(F)(F)F)c(N)c1[N+](=O)[O-] | -13.2% (inactive) | 
CSCCCN=C=S | -4.5% (inactive) | 
O=S(=O)(c1ccc(Cl)cc1)c1ccc(Cl)cc1 | 3.1% [at 81.1 µM] (inactive) | 
O=[N+]([O-])c1ccc2ccc3cccc4ccc1c2c34 | -6.64% (inactive) | 
CC(C)[C@H](C(=O)OC(C#N)c1cccc(Oc2ccccc2)c1)c1ccc(OC(F)F)cc1 (stereo not given in full) | 26.8% (inactive) | 
O=C(O)C1C2CCC(O2)C1C(=O)O (stereo not given) |  | inactive
CN(C)CCc1c[nH]c2ccc(O)cc12 | -9.19% [at 81.1 µM] (inactive) | 
Clc1ccc(CO/N=C(\Cn2ccnc2)c2ccc(Cl)cc2Cl)c(Cl)c1 | 10.7% (inactive) | 
Clc1ccc(CSC(Cn2ccnc2)c2ccc(Cl)cc2Cl)cc1 (stereo not given) | -6.46% (inactive) | 
O=C(CCCN1CCC2(CC1)C(=O)NCN2c1ccccc1)c1ccc(F)cc1 | -17.3% (inactive) | 
CCCCCCCCCCCCBr | -11.1% (inactive) | 
O=C/C(Cl)=C(/Cl)C(=O)O |  | inactive
CCCN(CC)CC1COC2(CCC(C(C)(C)C)CC2)O1 (stereo not given) | 6.48% (inactive) | 
COP(=O)(OC)SCn1c(=O)oc2cc(Cl)cnc21 | 0.951% (inactive) | 
FC(Cl)(Cl)Cl | 2.63% (inactive) | 
